FLuc modulator: qHTS profiling assay for firefly luciferase inhibitor/activator using purifed enzyme and Km concentrations of substrates (counterscreen for miR-21 project). Luciferin 4-monooxygenase (Photinus pyralis), P08659. purified FLuc, Km substrates, luminescence inhibition. Potency, µM (highest dose often 57.5 µM), inactives show top-dose activity change, negative = inhibition, most hits filed as inhibitors. 360,000 tested, 6.9% active. AID 588342, 2011;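 further: plate controls were vehicle for no effect and reference inhibitor for full effect; nearly all actives have a fitted effect of over 55% in size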
Target sequence (P08659 whole entry, looked up): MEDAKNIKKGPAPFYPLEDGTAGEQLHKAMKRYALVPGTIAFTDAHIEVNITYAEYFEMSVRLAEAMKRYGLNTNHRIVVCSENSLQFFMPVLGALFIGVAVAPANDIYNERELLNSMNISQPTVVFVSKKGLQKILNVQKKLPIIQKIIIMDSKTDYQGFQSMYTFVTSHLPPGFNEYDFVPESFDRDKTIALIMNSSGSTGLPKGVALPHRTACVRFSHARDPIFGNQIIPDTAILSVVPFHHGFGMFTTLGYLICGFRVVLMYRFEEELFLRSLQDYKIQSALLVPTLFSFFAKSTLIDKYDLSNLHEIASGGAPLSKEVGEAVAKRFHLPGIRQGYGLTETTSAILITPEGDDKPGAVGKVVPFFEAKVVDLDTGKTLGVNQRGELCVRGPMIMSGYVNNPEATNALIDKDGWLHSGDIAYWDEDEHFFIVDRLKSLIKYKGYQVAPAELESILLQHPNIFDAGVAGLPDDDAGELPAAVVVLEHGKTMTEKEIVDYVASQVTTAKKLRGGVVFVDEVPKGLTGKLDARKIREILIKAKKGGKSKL
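Purified P. pyralis luciferase, 10 nM final, with Km-level 10 uM D-luciferin and 10 uM ATP in 50 mM Tris acetate pH 7.5, 10 mM Mg acetate, 0.01% Tween-20, 0.05% BSA; 6-point qHTS titration about 60 µM downward; luminescence read.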
ELG1 genotox: qHTS screen for small molecules that induce genotoxicity in human embryonic kidney (HEK293T) cells expressing luciferase-tagged ELG1; HEK293T ELG1-luciferase reporter, luminescence, 16 h; Potency, µM (doses to about 46 µM), inactives show at the highest dose activity change, positive = activation, hits mostly activators; 330,000 tested, 1.3% active; AID 504466, 2011; further: % of control where 0% means no effect; nearly all actives have a fitted effect of over 60% in size
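Screening used a luciferase reporter fused to human ELG1 in HEK293T cells. Luminescence was read on a CCD plate imager after 16 hr exposure and 30 min ONE-Glo incubation.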
ELG1 repair inh: qHTS screen for small molecules that inhibit ELG1-dependent DNA repair in human embryonic kidney (HEK293T) cells expressing luciferase-tagged ELG1; Potency, µM (highest dose often 46.1 µM), for the others: top-dose activity change, negative = inhibition, usual class: inhibitors; HEK293T ELG1-luciferase reporter, luminescence, 16 h; DNA damage induced by 5-fluorouridine; AID 504467, 2011; 330,000 tested, 2.3% active; further: on the % scale 0 is the no-effect control and ±100 the full control effect; nearly all actives have a fitted effect of over 55% in size
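Overnight (16 hr) co-exposure of 2,000 cells/well to 5-fluorouridine and compound at 37 °C preceded detection. Luciferase was quantified via ONE-Glo luminescence; loss of signal denotes inhibition.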
Rab9 promoter act: qHTS Assay for Rab9 Promoter Activators; Huh7 Rab9 promoter-luciferase reporter, luminescence, 24 h; Potency, µM (series often up to 9.22 µM), without a hit: at the highest dose activation, negative = inhibition, usual class: activators; 320,000 tested, 2.8% active; further: % of control where 0% means no effect; nearly all actives have a fitted effect of over 60% in size
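Promoter activation is measured as luciferase luminescence in Huh7 cells stably transfected with a Rab9 promoter–luciferase construct, following 24 h compound exposure at 37 °C and 10 min reagent incubation at ambient temperature.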
SMN2 splice up: qHTS Assay for Enhancers of SMN2 Splice Variant Expression | AID 1458, 2008 | Potency, µM (highest dose often 46.1 µM), for inactives: at the highest dose activity change, positive = activation, most hits filed as activators | 210,000 tested, 2.8% active | HEK293 SMN2-luciferase splicing reporter, luminescence, 30-36 h; further: % of control where 0% means no effect; nearly all actives have a fitted effect of over 55% in size
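HEK293 cells carry an SMN2 minigene-luciferase reporter in which exon 7 inclusion puts luciferase in frame. Cells were seeded at 2000 cells/well, attached for 10-12 hours, then exposed to compounds for 30-36 hours at 37C before ONE-Glo luminescence.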
NPC1 prom act: qHTS Assay for NPC1 Promoter Activators | Huh7 NPC1 promoter luciferase reporter, 24 h | Potency, µM (series often up to 9.22 µM), for inactives: at the top dose activation, actives largely listed as activators | AID 485313, 2010 | 320,000 tested, 2.4% active; further: % of control where 0% means no effect; nearly all actives have a fitted effect of over 60% in size
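Luminescence read-out of NPC1 promoter-driven luciferase in stably transfected Huh7 cells; compounds delivered in DMSO and left 24 h at 37C, 5% CO2, qHTS titration format.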
* hit, by the source's call; ? = inconclusive; · = not tested or not shown; [ ] = another dose, or the depositor's remark. The list is not random: actives were taken first. Their share in the collection is about 9.2%. The call rests on the fitted dose curve; in most records, active means well fitted curve in the direction sought with a large enough effect; inconclusive means small, poorly fitted or top-dose-only effect, or another doubt; inactive means no such curve, though single readings can be large; an effect the other way counts as inactive or inconclusive. Potency means the concentration at half of the fitted maximal effect.

SMILES	FLuc modulator	ELG1 genotox	ELG1 repair inh	Rab9 promoter act	SMN2 splice up	NPC1 prom act
CCn1c(/C=C/c2ccc(O)c(O)c2)nc2ccccc2c1=O	-16%	0%	-18%	14%	·	-16%
CSc1nnc(C)c(=O)n1COC(=O)c1cc(Cl)ccc1[N+](=O)[O-]	-7%	0%	12%	11%	6%	-1%
O=C(COC(=O)CNC(=O)c1ccc(Br)cc1)Nc1nnc(-c2ccccc2)o1	?	-2%	3%	-4%	·	1%
COc1ccccc1N(C)S(=O)(=O)c1ccc(C(=O)NCC(C)C)cc1	4%	-6%	?	1%	-34%	-1%
CCC(=O)c1ccc(N2CCCC2)c(F)c1	17µM*	12%	?	29%	12%	9%
Cc1ccc(-c2nc3ccccc3s2)cc1NC(=O)COc1ccccc1	-1%	·	·	·	4%	·
CC1(C(=O)OCC(=O)Nc2ccccc2Cl)CC1(Cl)Cl (centres undefined)	?	9%	0%	?	17%	5%
COc1cc(CCC(=O)Nc2ccc(C)c(S(=O)(=O)N(C)C)c2)cc(OC)c1OC	0%	-1%	9.2µM*	-6%	-8%[1.84 µM]	-7%
C/C(=N/NS(=O)(=O)c1ccc(Cl)cc1)c1cccc(NC(=O)c2ccncc2)c1	-17%	-2%	3%	0%	·	-4%
O=C(COc1cccc2ccccc12)Nc1nc2ccccc2[nH]1	?	1%	-10%	-7%	11%	-4%
O=c1[nH]cc(S(=O)(=O)N2CCCc3ccccc32)c(=O)[nH]1	2%	0%	6%	1%	·	2%
Cc1ccc(C(=O)O/N=C/c2c(N3CCOCC3)n(C)c3ccccc23)cc1	6µM*	-13%	?	-39%	-47%	-17%
Cn1c(SCC(=O)N2CCN(c3ccccc3)CC2)nnc1-c1c[nH]c2ccccc12	-3%	-17%	10µM*	-5%	-56%	0%
Cc1ccc(NC(=S)NNC(C)(C)C)cc1	?	-7%	-3%	17%	·	11%
Cc1onc2c(=O)n(-c3ccccc3)nc(-c3ccccc3)c12	0%	0%	-3%	-6%	·	-1%
Cc1ccccc1-c1nnc(CS(=O)(=O)c2ccccc2)o1	4.8µM*	?	?	1.1µM*	·	1.1µM*
Cc1ccc(NC(=O)Cn2c(=O)n(CCC(=O)N3CCc4ccccc4C3)c(=O)c3ccccc32)cc1	-14%	·	·	·	2%	·
CCOC(=O)C1CCCN(C(=O)c2ccc(Cl)c(S(=O)(=O)N3CCCCCC3)c2)C1 (centres undefined)	-6%	-14%	10µM*	-12%	·	-12%
CCC(=O)Oc1ccc(-c2nc(-c3cccnc3)no2)cc1	3.4µM*	?	?	4.5µM*	?	4µM*
CCCn1c(-c2ccc[nH]c2=O)nc2ccccc21	-2%	0%	1%	-20%	·	1%
CCSc1ccccc1C(=O)N1CCC2(CC1)CC(=O)c1ccccc1O2	7%	-21%	?	-6%	·	-6%
COc1ccccc1N(CC(=O)Nc1ccccc1)S(=O)(=O)c1cccs1	-8%	-1%	-2%	0%	·	2%
COc1ccccc1/C=C/C=N/NC(=O)c1ccc2nc[nH]c2c1	17µM*	-24%	-1%	1%	-19%	-1%
CCOC(=O)c1cc([N+](=O)[O-])c([N+](=O)[O-])cc1NC(C)=O	6%	-19%	?	-7%	-85%	-3%
O=C(Nc1ccc(C(F)(F)F)cc1)c1cnc(N2CCN(c3ccccn3)CC2)c2ccccc12	-5%	0%	5.2µM*	-14%	-33%	-7%
SMILES	FLuc modulator	ELG1 genotox	ELG1 repair inh	Rab9 promoter act	SMN2 splice up	NPC1 prom act
S=C(Nc1ccc(Br)cc1)N1CCCC1	15µM*	12%	?	3%	8.9µM*	16%
COc1ccc(CCN(C)C(=O)c2cc(-c3ccccc3)nc3ccccc23)cc1OC	15µM*	-12%	?	18%	·	3%
COC(=O)c1sc(NC(=S)NC(=O)c2ccccc2Cl)nc1C	6.7µM*	?	?	?	24%	?
COc1ccc(-c2cc(C(=O)OCC(=O)N3CCCC3)c3ccccc3n2)cc1	6µM*	-2%	?	15%	32%	15%
CCOC(=O)c1ccc(-c2ccc(CO)o2)cc1	11µM*	?	?	1.6µM*	7.9µM*	1.1µM*
CC(=O)Nc1nc(Cn2nnc(-c3ccc4c(c3)OCO4)n2)nc(N(C)C)n1	3%	0%	1%	-2%	-44%	-2%
O=C(Nc1ccc(S(=O)(=O)NC2CCCCC2)cc1)c1ccco1	1%	0%	?	2%	-24%	-6%
O=C(NCc1ccc(F)cc1)c1cc2cccc3c2n1CCS3	0%	·	·	·	·	·
NC(=O)c1cc([N+](=O)[O-])ccc1NCc1ccc(N)cc1	-18%	1%	-21%	-28%	·	-17%
Cc1noc(C)c1S(=O)(=O)N1CCCC(C(=O)Nc2ccc(Cl)cn2)C1 (centres undefined)	-1%	-7%	16µM*	-7%	-36%	-2%
COc1cccc(-c2ncnn2-c2sc3c(c2C#N)CCCCC3)c1OC	0.95µM*	·	·	·	9%	·
COc1ccc(-c2cc(C(F)(F)F)n3ncc(C(=O)N(C)Cc4ccccc4)c3n2)cc1	4%	2%	15µM*	-9%	-12%	-9%
Cc1cccc(NC(=O)c2nc[nH]c2C(=O)NCCN(CCNC(=O)c2[nH]cnc2C(=O)Nc2cccc(C)c2)CCNC(=O)c2[nH]cnc2C(=O)Nc2cccc(C)c2)c1	·	-8%	-19%	·	·	·
Cc1c(C=O)c2ccccc2n1CC(=O)NCc1ccc2c(c1)OCO2	1%	-3%	10%	1%	·	0%
COc1ccc(-c2cc(C(=O)OC(C)C(=O)Nc3c(C)n(C)n(-c4ccccc4)c3=O)c3ccccc3n2)cc1 (centres undefined)	13µM*	0%	15µM*	-1%	23%	1%

Screening results deposited in PubChem by National Center for Advancing Translational Sciences (NCATS).
